According to the supplement of paper PMC13172266:

How the values were obtained:
Test in all cases: cell proliferation relative to vehicle (% of vehicle); higher = less growth inhibition
Settings in all cases: 72 h
[1] = test system: U2932 TK216-resistant clone 2
Method in brief: (§1)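 A targeted inhibitor library of 348 compounds was tested on the ABC-DLBCL line U2932, both parental and two clones made resistant to an ETS-targeting agent by repeated exposure over almost a year. Cells were grown at 37°C and 5% CO2 in medium with 10% FBS, then treated at 500 nM or 50 nM for 72 h. MTT was added for 4 h, stopped with 25% SDS, and absorbance was read on a Cytation 3. Proliferation is reported as percent of proliferating cells relative to vehicle (DMSO).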

[2] = test system: U2932 TK216-resistant clone 3
Method in brief: as §1

U2932 parental = test system: U2932 parental
Method in brief: as §1

Compound	cell proliferation ([1]; 50 nM)	cell proliferation ([1]; 500 nM)	cell proliferation ([2]; 50 nM)	cell proliferation ([2]; 500 nM)	cell proliferation (U2932 parental; 50 nM)	cell proliferation (U2932 parental; 500 nM)
C[C@]12CCC(=O)C=C1CC[C@@H]1[C@@H]2[C@@H](O)C[C@@]2(C)[C@H]1CC[C@]2(O)C(=O)CO [Hydrocortisone]	95.7	81.2	97.8	85.1	96.1	87.3
COC(=O)c1ccc([C@H]2c3[nH]c4ccccc4c3C[C@H](C(=O)OC)N2C(=O)CCl)cc1	85	-2.9	84	-4.49	100	-1.25
COc1ccc(S(=O)(=O)N(C(C)=O)c2ccccc2/C=C/c2cc[n+]([O-])cc2)cc1	103	12.6	99.5	13.2	88.7	11.3
c1ccc(Cn2c(-c3ccc(OC[C@H](C4CCNCC4)n4c(-c5ccccc5)nc5ccccc54)cc3)nc3ccccc32)cc1 [Deltarasin]	102	88	98.8	83.6	103	91.4
O=c1[nH]c(=O)n([C@H]2C[C@H](O)[C@@H](CO)O2)cc1F [Floxuridine]	60.3	37.4	95.2	72.5	73.1	34.2
CCn1c2ccccc2c2cc(Nc3ccnc(NCCCN4CCOCC4)n3)ccc21	85.4	91	74.8	88.1	83.6	91.7
CO[C@H]1C[C@@H]2CC[C@@H](C)[C@@](O)(O2)C(=O)C(=O)N2CCCC[C@H]2C(=O)O[C@H]([C@H](C)C[C@@H]2CC[C@@H](OP(C)(C)=O)[C@H](OC)C2)CC(=O)[C@H](C)/C=C(\C)[C@@H](O)[C@@H](OC)C(=O)[C@H](C)C[C@H](C)/C=C/C=C/C=C/1C [Ridaforolimus (Deforolimus, MK-8669)]	67.9	64.3	62.2	58.5	56.4	57.2
C=CCc1ccc(O)c(-c2ccc(O)c(CC=C)c2)c1 [Honokiol]	108	111	104	102	100	106
Cc1cc(Nc2cc(N3CCN(C)CC3)nc(Sc3ccc(NC(=O)C4CC4)cc3)n2)n[nH]1 [VX-680 (Tozasertib, MK-0457)]	91.1	79.9	72.2	69	64.5	57.8
CCOC(=O)c1[nH]c2cc(Cl)ccc2c1C(C(=O)NC(C)(C)C)N(C=O)Cc1ccc(Cl)cc1 (stereo not drawn)	106	92.2	103	95.6	97.7	93.4
COc1ccc2c(Oc3ccc(NC(=O)c4c(C)n(CC(C)(C)O)n(-c5ccccc5)c4=O)nc3)ccnc2c1	102	103	95.4	97.4	103	97
O=c1[nH]nc(Sc2ncc([N+](=O)[O-])s2)n1-c1ccc2c(c1)OCCO2	98.1	94.6	102	97.9	100	99.3
Nc1ccn([C@@H]2O[C@H](CO)[C@@H](O)[C@@H]2O)c(=O)n1 [Cytarabine]	93.7	24	93.6	65.8	88.9	36
O=c1cc(-c2cccc3c2Sc2ccccc2S3)oc(N2CCOCC2)c1	108	102	98.8	95.3	102	103
Cc1cn([C@H]2O[C@@H](CO)[C@H](O)[C@H]2F)c(=O)[nH]c1=O [Clevudine]	100	103	96.2	103	98.8	96.8
Cc1ccc([C@@H]2O[C@H](CO)[C@@H](O)[C@H](O)[C@H]2O)cc1Cc1ccc(-c2ccc(F)cc2)s1 [Canagliflozin]	93.3	102	104	104	91.9	87.9
Nc1nc(Nc2ccc(S(N)(=O)=O)cc2)nn1C(=O)c1c(F)cccc1F	103	85.3	102	78.1	98.8	87.7
COc1ccc(C2=N[C@@H](c3ccc(Cl)cc3)[C@@H](c3ccc(Cl)cc3)N2C(=O)N2CCNC(=O)C2)c(OC(C)C)c1 [Nutlin-3a]	110	102	99.8	99.2	104	104
Nc1ccccc1NC(=O)c1ccc(CNC(=O)OCc2cccnc2)cc1 [Entinostat (MS-275)]	104	74.8	88.2	66.7	93.2	66.2
CC(C)(C)c1cnc(CSc2cnc(NC(=O)C3CCNCC3)s2)o1	91.1	14.7	77.8	17.2	90.1	12.1
COc1cc(F)c(F)c(Nc2ccc(I)cc2F)c1NS(=O)(=O)C1(C[C@H](O)CO)CC1 [Refametinib (RDEA119, Bay 86-9766)]	104	92.6	105	97.1	92.8	96.2
CCCc1ccc(OCC(=O)N(Cc2nc(-c3cccnc3)no2)C(C)C)cc1	107	102	103	101	85.2	97.7
O=C(O)CC[C@H]1CC[C@@](c2cc(F)ccc2F)(S(=O)(=O)c2ccc(Cl)cc2)CC1	102	109	105	106	93.5	93.2
Cn1cnc2c(F)c(Nc3ccc(Br)cc3Cl)c(C(=O)NOCCO)cc21 [Selumetinib (AZD6244)]	106	95.8	97	90.1	99.3	101

Compound	cell proliferation ([1]; 50 nM)	cell proliferation ([1]; 500 nM)	cell proliferation ([2]; 50 nM)	cell proliferation ([2]; 500 nM)	cell proliferation (U2932 parental; 50 nM)	cell proliferation (U2932 parental; 500 nM)
CC[C@@](C)(Nc1ccnc(-c2c[nH]c3ncccc23)n1)C(=O)NCC(F)(F)F [Decernotinib (VX-509)]	103	92.4	97.4	105	98.2	98.6
O=C(O)c1ccc(-c2c[nH]c3ncc(-c4ccccc4)cc23)cc1C1CCCC1	107	100	97.4	105	105	107
COc1ccc(S(=O)(=O)N(CCO)c2ccccc2CN(C)C/C=C/c2ccc(Cl)cc2)cc1 [KN-93 Phosphate]	103	90.8	105	90.1	102	89.6
Cc1nc(Nc2ncc(C(=O)Nc3c(C)cccc3Cl)s2)cc(N2CCN(CCO)CC2)n1 [Dasatinib]	74.2	63.7	66.1	52.4	75	60.9
COc1nc(OCc2cccc(-c3ccccc3)c2C)ccc1CNCCNC(C)=O [PD-1/PD-L1 inhibitor 2]	95.9	89	94.4	82.7	104	91.5
O=c1[nH]cc(F)c(=O)[nH]1 [Fluorouracil (5-Fluoracil, 5-FU)]	102	102	103	106	102	96.2
COc1cc2c(Oc3ccc4[nH]c(C)cc4c3F)ncnc2cc1OCCCN1CCCC1 [Cediranib (AZD2171)]	105	92.6	99.8	83	96.7	90.4
Oc1c2ccccc2c2c3c(cccc13)N=N2	101	113	105	104	103	101
C[C@@H](Oc1cc(-c2cnn(C3CCNCC3)c2)cnc1N)c1c(Cl)ccc(F)c1Cl	97.6	74.4	86.4	61.9	89.9	56.5
O=C(c1ccc(/C=C/c2n[nH]c3ccccc23)cc1)N1CCNCC1	109	91	104	82.4	95	72.2
CN(Cc1cnc2nc(N)nc(N)c2n1)c1ccc(C(=O)N[C@@H](CCC(=O)O)C(=O)O)cc1 [Methotrexate]	102	37.1	102	67.8	99.4	29.9
CNc1nc(Nc2cn(C(C)(C)C#N)nc2C)ncc1C(F)(F)F	101	96.4	101	95.2	100	98.2
CO[C@@H](C(=O)N1Cc2[nH]nc(NC(=O)c3ccc(N4CCN(C)CC4)cc3)c2C1)c1ccccc1	97.2	84	77.8	71.7	71.8	69.5
C[C@]12CC[C@@H]3c4ccc(O)cc4C[C@@H](CCCCCCCCC[S+]([O-])CCCC(F)(F)C(F)(F)F)[C@H]3[C@@H]1CC[C@@H]2O (stereo partly drawn) [Fulvestrant]	98.2	101	103	104	98.8	93.9
C/C(=C\C(=O)Nc1ccccc1C(=O)O)c1ccc2ccccc2c1	82.5	98.2	109	100	97.4	102
N#C/C(=C(/N)Sc1ccc(N)cc1)c1ccccc1C(F)(F)F	102	98	90.8	92.8	104	99.2
Cc1nc(N)sc1-c1ccnc(Nc2ccc(N3CCOCC3)cc2)n1	91.2	103	99.5	103	103	95.8
CCN(CC)CCNC(=O)c1c(C)[nH]c(/C=C2\C(=O)Nc3ccc(F)cc32)c1C [Sunitinib Malate]	107	94.6	99.4	92.6	101	104
O=c1oc2c(O)c(O)cc3c(=O)oc4c(O)c(O)cc1c4c23 [Ellagic acid]	99	110	106	107	101	100
COc1cc2c(cc1O)CC[C@@H]1[C@@H]2CC[C@]2(C)[C@@H](O)CC[C@@H]12 [2-Methoxyestradiol (2-MeOE2)]	105	102	103	83.4	99.8	54
NC(=O)Nc1cc(-c2cccc(F)c2)sc1C(=O)N[C@H]1CCCNC1	89.8	13.6	91.8	18.9	83	11.5
CC[C@H](CO)Nc1nc(NCc2ccccc2)c2ncn(C(C)C)c2n1 [Roscovitine (Seliciclib,CYC202)]	105	102	107	107	99.6	106
Cc1nc(C(=O)NCC(=O)O)c(O)c2ccc(Oc3ccccc3)cc12	102	98.6	104	98.5	98.3	95.4
CC[C@@H]1C(=O)N(C)c2cnc(Nc3ccc(C(=O)NC4CCN(C)CC4)cc3OC)nc2N1C1CCCC1	13.1	21	16.2	23.3	14.8	20.4
